Compounds without any hit were thinned out: in the full panel of roughly 83,000, 20% have a hit.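 Cell lines were cultured in 96-well plates, exposed to a single compound concentration, and assessed for percent growth 48 hours later.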 A number with no mark means an inactive call. Active and inactive are the calls of the source. How the source made its calls: active means growth percent below 10; inactive means the rest.
Experiments:
Assay in all cases: NCI-60 one-dose screen, 48 h (100 = growth as untreated, 0 = no growth, -100 = all killed)
Settings in all cases: 10 µM unless noted
SR leukemia = test system: SR leukemia
RPMI-8226 leukemia = test system: RPMI-8226 leukemia
OVCAR-8 ovarian = test system: OVCAR-8 ovarian
OVCAR-5 ovarian = test system: OVCAR-5 ovarian
OVCAR-4 ovarian = test system: OVCAR-4 ovarian
SK-OV-3 ovarian = test system: SK-OV-3 ovarian
IGROV1 ovarian = test system: IGROV1 ovarian
OVCAR-3 ovarian = test system: OVCAR-3 ovarian
HS 578T breast = test system: HS 578T breast
NCI/ADR-RES ovarian = test system: NCI/ADR-RES ovarian
T-47D breast = test system: T-47D breast
BT-549 breast = test system: BT-549 breast
MDA-MB-435 melanoma = test system: MDA-MB-435 melanoma
SW-620 colon = test system: SW-620 colon
MCF7 breast = test system: MCF7 breast
HCT-116 colon = test system: HCT-116 colon
HCC-2998 colon = test system: HCC-2998 colon
KM12 colon = test system: KM12 colon

| Structure (SMILES) | growth (SR leukemia) | growth (RPMI-8226 leukemia) | growth (OVCAR-8 ovarian) | growth (OVCAR-5 ovarian) | growth (OVCAR-4 ovarian) | growth (SK-OV-3 ovarian) | growth (IGROV1 ovarian) | growth (OVCAR-3 ovarian) | growth (HS 578T breast) | growth (NCI/ADR-RES ovarian) | growth (T-47D breast) | growth (BT-549 breast) | growth (MDA-MB-435 melanoma) | growth (SW-620 colon) | growth (MCF7 breast) | growth (HCT-116 colon) | growth (HCC-2998 colon) | growth (KM12 colon) |
| --- | --- | --- | --- | --- | --- | --- | --- | --- | --- | --- | --- | --- | --- | --- | --- | --- | --- | --- |
| O=C(c1nc2ccccc2[nH]1)C1C(c2ccc(Cl)cc2)C2CC3CCCC[C@H]3N2[C@@]12C(=O)Nc1cc(Cl)ccc12 (stereo partly drawn) | 39% | 16.8% | 61.3% | 56% | 24.4% | 71.4% | 32% | 35% | 73.2% | 50.5% | 24.8% | 80.8% | 24.8% | 33.2% | 17.3% | 23.4% | 52% | 45.8% |
| C=C1C(=O)O[C@H]2[C@H]1CC/C(CNC(=O)/C=C/c1cccc(OC)c1)=C\CC[C@@]1(C)O[C@@H]21 | 8.06% (active) | 2.73% (active) | 3.77% (active) | 39.8% | 19.4% | 86% | 20.6% | -62.6% (active) | 73.1% | 82.6% | -4.32% (active) | -12.3% (active) | 16.7% | -61.9% (active) | -7.47% (active) | -62.2% (active) | 36.5% | 80% |
| Cc1cc2nc3c4ccc(Br)cc4n(CCN(C)C)c3nc2cc1C | -2.61% (active) | -30.4% (active) | 21.6% | 25.1% | 12.3% | 33.8% | 4.76% (active) | 21.1% | 53.9% | 17% | 21.6% | 57.5% | 18.3% | 0.693% (active) | 0.513% (active) | 9.24% (active) | 17% | 23.8% |
| COC(=O)CNC(=O)[C@]12CCC(C)(C)C[C@H]1C1=CC[C@@H]3[C@@]4(C)Cc5c([nH]c6ccccc56)C(C)(C)[C@@H]4CC[C@@]3(C)[C@]1(C)CC2 | 83.3% | 77% | 85.2% | 95.4% | 77% | 82.6% | 104% | 93% | 87.5% | 89.6% | 57.1% | 102% | 97.8% | 88.8% | 79.9% | 95% | 103% | 92.3% |
| O=C(/C(=C\c1ccc([N+](=O)[O-])cc1)S(=O)Cc1ccc(F)cc1)c1ccc(F)cc1 (stereo not drawn) | 8.47% (active) | -37.6% (active) | 29.3% | 40.4% | 45% | 103% | -19.1% (active) | 18.1% | 40.9% | 20.7% | 10.3% | 74.6% | 53.7% | -33.5% (active) | 16.4% | -20.5% (active) | 45.9% | 43.4% |
| N#CC(C#N)=Cc1cc2ccccc2nc1Oc1ccc(C(F)(F)F)cc1 | 30.8% | 3.66% (active) | 92.5% | 102% | 99.7% | 88.6% | 79.3% | 101% | 96.9% | 92.5% | 90.6% | 96.2% | 97% | 74.5% | 56.9% | 89.8% | 106% | 88.5% |
| COc1ccc(NC(N)=NCCCOc2ccc(F)cc2)cc1 | 93.6% | 86% | 94.1% | 92.1% | 70.1% | 79.1% | 67.7% | 99.9% | 113% | 99% | 23.2% | 67.3% | 80.4% | 88.6% | 10.7% | 54% | 76.3% | 84.4% |
| Oc1ccc(C(c2ccc(O)cc2)c2ccc(Br)cn2)cc1 | 104% | 119% | 2.17% (active) | 78.4% | -38.1% (active) | 65.4% | 11.8% | -37.4% (active) | -35.6% (active) | -38.7% (active) | -38.5% (active) | -42.6% (active) | 100% | 102% | -20.5% (active) | 19.4% | 3.49% (active) | 16% |
| O=C(CNCCN1CCOCC1)N1c2cccc3cccc(c23)N(C(=O)CNCCN2CCOCC2)C1c1cn(-c2ccccc2)nc1-c1cccc([N+](=O)[O-])c1 | -19.4% (active) | 44.8% | 88.3% | 107% | 90.7% | 109% | 74.3% | 93.6% | 69.1% | 87.7% | 77.6% | 89.7% | 80.1% | 83.2% | 36.9% | 50.7% | 35.4% | 98.8% |
| CC(Sc1nc2ccccc2c(=O)n1CCc1ccc(S(N)(=O)=O)cc1)C(=O)Nc1ccc(Cl)cc1 (stereo not drawn) | 77.4% | 65.9% | 72.8% | 85.7% | 93.2% | 125% | 86.3% | 99.1% | 86.5% | 77.3% | 67.6% | 102% | 98.7% | 98.1% | 84.6% | 79.9% | 103% | 97.5% |
| O=C(NCCNc1nccc(-c2c(-c3cccc(F)c3)nc3sccn23)n1)c1ccc(Cl)cc1 | 46.5% | 62.4% | 55.1% | 88.3% | 77.9% | 80.9% | 22.5% | 75.7% | 74.8% | 74.3% | 49% | 75.9% | 32.1% | 65.2% | 27.7% | 33% | 90.1% | 62.8% |
| Cc1cc2c(C(=O)NCC#N)cccc2n1-c1nc2c(c(NCc3ccccc3)n1)CCCC2 | 4.15% (active) | 5.03% (active) | 8.66% (active) | 1.88% (active) | -8.8% (active) | -6.94% (active) | -22.1% (active) | -59.9% (active) | 12% | 1.16% (active) | -16.6% (active) | -34.8% (active) | -59.8% (active) | 2.79% (active) | 1.12% (active) | -14.4% (active) | -87.6% (active) | -38.7% (active) |
| N#C/C(=C\c1c(-c2ccccc2)[nH]c2ccccc12)C(=O)c1ccc(Cl)cc1 | 48.6% | -9.73% (active) | 46.6% | 62.5% | -11.2% (active) | 53.3% | 59% | -33.2% (active) | 4.84% (active) | -2.46% (active) | 84.9% | 64.7% | 13.5% | 21.1% | -27.9% (active) | 30.9% | 30.7% | 20% |
| CCOC(=O)[C@@H](C)C[C@H](Cc1ccccc1)NC(=O)c1csc([C@@H](C[C@H](C(C)C)N(C)C(=O)[C@@H](NC(=O)[C@H]2C[C@H](O[Si](C)(C)C(C)(C)C)CCN2C)C(C)C)OC(C)=O)n1 | -13.9% [9.25 µM] (active) | -32.7% [9.25 µM] (active) | -2.84% [9.25 µM] (active) | 9.08% [9.25 µM] (active) | 17.3% [9.25 µM] | -2.86% [9.25 µM] (active) | 15.7% [9.25 µM] | 1.08% [9.25 µM] (active) | -17.7% [9.25 µM] (active) | -3.17% [9.25 µM] (active) | 37% [9.25 µM] | -29.6% [9.25 µM] (active) | -57.5% [9.25 µM] (active) | 11.8% [9.25 µM] | 13% [9.25 µM] | -25.9% [9.25 µM] (active) | -1.53% [9.25 µM] (active) | 2.03% [9.25 µM] (active) |
| CC(C)(C)c1ccc(NS(=O)(=O)c2ccc3nc(NC(=O)c4cnccn4)[nH]c3c2)cc1 | 4.26% (active) | 24.3% | 45.6% | 57% | 37% | 53.5% | 37.4% | -12.3% (active) | -1.91% (active) | 30.6% | 25.6% | 26.6% | -41% (active) | 18.1% | 18% | 25.4% | 70.2% | 16.6% |
| CCOC(=O)c1cc(C(=O)c2ccc(OC)c(OC)c2)n2c1ccc1ccccc12 | 86.5% | 80% | 94.7% | 104% | 91.9% | 93% | 58.6% | 99.6% | 93.8% | 91.5% | 85.3% | 100% | 89.5% | 93.4% | 80% | 88% | 109% | 98.4% |
